Compounds with a hit are over-represented: about 11% of the library has one in this group of screens.
USP30 block – inhibitors of human USP30 deubiquitinase | Ubiquitin carboxyl-terminal hydrolase 30 (Homo sapiens), Q70CQ3 | purified USP30, Ub-rhodamine cleavage fluorescence | inhibition, % at 25 µM | 47,000 tested, 5.3% active | AID 1645860, 2021
USP17 inh – inhibitors of human USP17 deubiquitinase; 47,000 tested, 6.5% active; inhibition, % at 50 µM; purified USP17, Ub-rhodamine cleavage fluorescence, 3 h; AID 1645855, 2021
OTUD3 block – inhibitors of human OTUD3 deubiquitinase; inhibition, % at 25 µM; purified OTUD3, Ub-rhodamine fluorescence, 2 h; 47,000 tested, 0.7% active; AID 1645858, 2021
Target sequence (Q5T2D3 whole entry, looked up): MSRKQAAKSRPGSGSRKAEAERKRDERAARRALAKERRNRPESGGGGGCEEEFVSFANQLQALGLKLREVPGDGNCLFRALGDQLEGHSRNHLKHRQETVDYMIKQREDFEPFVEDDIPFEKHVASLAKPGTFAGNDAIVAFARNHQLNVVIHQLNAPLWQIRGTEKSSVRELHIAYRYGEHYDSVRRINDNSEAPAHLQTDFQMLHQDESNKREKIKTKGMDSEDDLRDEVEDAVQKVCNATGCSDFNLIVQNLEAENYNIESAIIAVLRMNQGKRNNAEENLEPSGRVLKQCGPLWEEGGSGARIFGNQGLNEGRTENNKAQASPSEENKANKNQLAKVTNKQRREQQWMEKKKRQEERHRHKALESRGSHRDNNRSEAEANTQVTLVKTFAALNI
USP28 inh – inhibitors of human USP28 deubiquitinase; purified USP28, Ub-rhodamine cleavage fluorescence, 30 min; 47,000 tested, 3% active; inhibition, % at 25 µM; Ubiquitin carboxyl-terminal hydrolase 28 (Homo sapiens), Q96RU2; AID 1645857, 2021
Hits are given with their value; . = inactive; / = no result given. Cut-off read from the data, not from the text of the source: active = inhibition above about 30%; inactive = the rest.

SMILES | USP30 block | USP17 inh | OTUD3 block | USP28 inh
c1ccc(-c2cc(-c3csc(-c4ccc5c(c4)OCCO5)n3)on2)cc1 | 35 | 51 | 40 | .
O=C(Cn1c(=O)n(CC(=O)NC2CCCC2)c(=O)c2ccccc21)Nc1cc(Cl)ccc1Cl | 65 | 43 | . | 34
Fc1cccc(CNc2cc(-n3ccnc3)ncn2)c1 | . | . | . | 31.9
Cc1ccc(COc2cc(C(=O)NCCc3ccccc3Cl)c3ccccc3n2)cc1 | . | . | . | .
Fc1ccc(Oc2nc(CN3CCOCC3)nc3sc4c(c23)CCCC4)c(Cl)c1 | . | . | . | 58.1
CCOc1cc2c(cc1OCC)C(c1ccc(Cl)cc1)N(c1ccc(C(=O)O)cc1)C(=O)C2 (centres undefined) | 31 | . | . | .
COCCOc1ccc(C(=O)N[C@H](C)c2nc3cc(-c4ccccc4F)ncn3n2)cc1 | . | . | . | .
Cc1nnc(Sc2cc(C(=O)NCCN3CCCC3)c3ccccc3n2)s1 | . | 52.2 | . | .
Cc1c2oc3c(C)ccc(C(=O)NC4C(=O)N[C@@H](C(C)C)C(=O)N5CCCC5C(=O)N(C)CC(=O)N(C)C(C(C)C)C(=O)OC4C)c3nc-2c(C(=O)NC2C(=O)N[C@H](C(C)C)C(=O)N3CCCC3C(=O)N(C)CC(=O)N(C)C(C(C)C)C(=O)OC2C)c(N)c1=O (some centres undefined) | . | 62.3 | . | .
COc1ccc(NS(=O)(=O)c2ccc(C(=O)Nc3cccc(C(C)=O)c3)cc2)cc1 | . | 45.7 | . | .
O=C(Nc1ccccc1F)c1nc(-c2cn(-c3ccc(F)cc3)nn2)no1 | . | . | . | .
COc1ccc2c(CNCCC3=CCCCC3)c(C(=O)O)n(Cc3ccccc3F)c2c1 | 39.6 | . | . | .
CC(C)(C)c1ccc(S(=O)(=O)Nc2ccc(Cc3ccncc3)cc2)cc1 | 36.4 | . | . | .
CCC(=O)Nc1cccnc1-c1ccc(C(=O)Nc2cccc(OC)c2)cc1 | . | . | . | 56.9
CC(NC(=O)Cc1cc(-c2ccc(F)cc2)on1)c1ccccc1 (centres undefined) | . | 31 | . | .
CC1(C)Cc2c(sc3nc(Cc4ccccc4)nc(SCC(=O)Nc4ccccc4)c23)CO1 | 56 | 35 | . | .
CC(=O)N1CCN(Cc2nc3sc(C)c(-c4ccc(C)cc4)c3c(=O)[nH]2)CC1 | . | . | . | .
O=C1C=C(O)c2c(O)cccc2C1=O | . | 92.1 | . | 51.2
CC(C)c1ccc(NC(=O)c2ccc(C3Nc4ccccc4S(=O)(=O)N3)cc2)cc1 (centres undefined) | 51 | 65 | . | .
COc1ccc(NC(=O)Cn2c(=O)n(CCC(=O)NC3CCCC3)c(=O)c3ccccc32)cc1Cl | . | . | . | .
CCc1nc(Nc2ccc3c(c2)SC2=NCCN23)c2oc3ccccc3c2n1 | 41 | 61 | . | 63
O=C(Cc1ccccc1[N+](=O)[O-])Nc1ccc(N2CCOCC2)cc1 | . | . | . | .
Cc1cc(-c2cnc(NCc3cccc(F)c3)nc2[C@@H]2CCCO2)on1 | . | . | . | 35.1
CC(C)N1CCC2(CC1)Nc1ccccc1C(=O)N2Cc1ccccc1 | . | . | . | .
Cc1ccc(Nc2nc(N3CCN(c4ccc(F)cc4)CC3)nc3c2cnn3C)cc1 | 31.4 | . | . | .
SMILES | USP30 block | USP17 inh | OTUD3 block | USP28 inh
Cc1ccccc1NC(=O)Cc1nc(-c2cccc3ccccc23)cs1 | . | 46.8 | . | .
O=C(Cn1c(=O)n(Cc2ccc(F)cc2)c(=O)c2sccc21)Nc1cccc(Cl)c1 | . | 65 | . | .
O=C(NCCc1cccc(Cl)c1)c1ccc(-c2ccccc2)cc1 | . | . | . | .
Cc1ccc2[nH]c(=O)c(-c3nc4ccc(C)cn4c3NCc3ccc(F)cc3)cc2c1 | . | 76 | . | .
O=C(CC1CCCCC1)N1CCCC(c2nn(CCOc3ccccc3)c3nccnc23)C1 (centres undefined) | 35 | . | . | .
O=c1c2ccccc2ncn1C1CCN(S(=O)(=O)c2ccccc2F)CC1 | . | 51.2 | . | .
O=C(Oc1coc(CSc2ncccn2)cc1=O)c1c(F)cccc1F | . | . | . | .
CCc1onc(C)c1C1CCCN1S(=O)(=O)c1ccccc1F (centres undefined) | . | . | . | .
Cc1noc(-c2ccc(-n3ncc(C(=O)NCc4ccccc4F)c3C)nc2)n1 | 43 | 40 | . | .
Cc1nccn1-c1cncc(C2CCCN2S(=O)(=O)c2ccc(F)cc2)n1 (centres undefined) | . | . | . | .
Clc1ccc(Cn2c(C3CCCO3)nc3ccccc32)cc1 (centres undefined) | . | / | . | .
O=C(Cn1c(=O)n(CC(=O)NC2CCCC2)c(=O)c2ccccc21)Nc1ccc(F)cc1 | 70 | 67 | 41 | 42
COc1ccccc1NC(=O)C1=C(C)Nc2nnnn2C1c1cccnc1 (centres undefined) | . | . | . | .
O=C(COC(=O)C1(c2ccccc2F)CCCC1)c1ccc2c(c1)OCCO2 | . | . | . | .
Cc1noc(-c2cccnc2-n2cnc(C(=O)Nc3ccccc3)c2)n1 | . | . | . | .
COc1cccc(S(=O)(=O)N2Cc3ccccc3CN3C(=O)NC(=O)C3C2)c1 (centres undefined) | . | . | . | .
CC1=C(C(=O)Nc2ccccc2)C(c2ccc(F)cc2)n2nnnc2N1 (centres undefined) | . | . | . | .
O=C(CCc1nc2ccccc2c(=O)[nH]1)Nc1ccc2c(c1)OCO2 | . | . | . | .
Cc1ccc(NC(=O)c2cnc(N3CCOCC3)nc2)cc1F | 46 | 89 | . | .
Cc1cc2ccncc2n1CC1(O)CCN(C(=O)c2cc(C(C)C)on2)CC1 | . | . | . | .
CC(=O)c1oc2nc3c(c(-c4ccc(Cl)cc4)c2c1N)CCc1ccccc1-3 | . | 38 | 37 | .
CN(C)c1cc(-n2cnc(C(=O)NCc3cccc(Cl)c3)c2)ncn1 | . | 42 | . | .
NC(=O)CCC(=O)N[C@H]1C[C@H]2CN(Cc3ccccc3)Cc3ccccc3CN2C1 | . | . | . | .
CC(=O)N1CCCC(c2nc(C)cc(-c3cc(F)ccc3C(=O)O)n2)C1 (centres undefined) | 64 | . | . | .
COc1ccccc1NC(=O)COc1cc(CSc2ncccn2)ncc1OC | . | . | . | .
SMILES | USP30 block | USP17 inh | OTUD3 block | USP28 inh
Cc1cccc(C)c1NC(=O)c1cccc(COc2ccc3c(c2)CCC3)c1 | . | . | . | 31
CC(C)(C)c1ccc(/C=C/C(=O)N(Cc2ccccc2)c2ccccn2)cc1 | . | . | . | .
COc1ccc(CNC(=O)CNc2cc(C)nc3nc(-c4cccnc4)nn23)cc1 | 31 | . | . | .
FC(F)(F)c1ccc(N2CCC(Cc3ccccc3)CC2)nc1 | . | . | . | .
Cc1ccc(S(=O)(=O)N(Cc2ccco2)Cc2cc3ccccc3[nH]c2=O)cc1 | . | . | . | .
O=c1[nH]c(-c2ccncc2)nc2c1CCN(Cc1ccc3ncccc3c1)C2 | . | . | . | .
Cc1ccc2oc(=O)c(S(=O)(=O)N3CCCCC3)cc2c1 | . | 61 | . | .

Bioassay records (PubChem BioAssay)
